Screening data (PubChem)
DRD3 agonist: qHTS of D3 Dopamine Receptor Agonist: qHTS. 410,000 tested, 0.58% active. max activation, %. D3R DiscoveRx beta-arrestin cells, luminescence, 90 min. D(3) dopamine receptor (Homo sapiens), P35462. AID 652048, 2013; in the data active = max activation above about 30%
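Agonist-mode cell screen: cells plated at 1500/well and incubated overnight at 37 °C, then exposed to library compounds for 90 min at 37 °C. Detection reagent was added for 30–60 min at room temperature, and luminescence was read.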
D3 antag: qHTS of D3 Dopamine Receptor Antagonist: qHTS; D(3) dopamine receptor (Homo sapiens), P35462; 360,000 tested, 2.5% active; AID 652054, 2013; max response, negative = inhibition, %; D3R cells, DiscoveRx beta-arrestin luminescence, antagonist mode; stronger effect = lower value; in the data active = max response below about -50%; inconclusive = no clear call, values can overlap the other calls
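Cells expressing the human receptor were seeded at 1500 cells/well, incubated overnight at 37 degrees C in 5% CO2, then exposed to library compounds with dopamine controls for 90 minutes at 37 degrees C before luminescent detection.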
PI4K2A block: qHTS for small molecular inhibitors of PI4K2A | activity change, negative = inhibition, % at 76.9 µM | 420,000 tested, 0.13% active | Phosphatidylinositol 4-kinase type 2-alpha (Homo sapiens), Q9BTU6 | purified PI4K2A, ADP-Glo luminescence, 1 h; stronger effect = lower value; in the data active = activity change below about -50%; inconclusive = mostly about -30% to -49%
Target sequence (Q9BTU6 whole entry, looked up): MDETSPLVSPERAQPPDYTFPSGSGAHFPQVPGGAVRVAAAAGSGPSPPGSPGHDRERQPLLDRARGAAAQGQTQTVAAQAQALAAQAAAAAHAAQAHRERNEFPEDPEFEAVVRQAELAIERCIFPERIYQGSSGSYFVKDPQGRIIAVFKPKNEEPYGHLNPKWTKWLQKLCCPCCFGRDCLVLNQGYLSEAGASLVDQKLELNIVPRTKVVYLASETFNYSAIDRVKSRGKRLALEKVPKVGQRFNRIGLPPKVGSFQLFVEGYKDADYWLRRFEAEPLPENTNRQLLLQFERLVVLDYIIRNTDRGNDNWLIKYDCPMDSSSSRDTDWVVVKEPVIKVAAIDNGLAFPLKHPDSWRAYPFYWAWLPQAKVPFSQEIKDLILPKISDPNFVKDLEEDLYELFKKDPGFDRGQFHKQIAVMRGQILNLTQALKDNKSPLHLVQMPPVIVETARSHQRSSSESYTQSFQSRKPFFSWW
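Compounds are screened against recombinant PI4K2A using PI as substrate and ATP, the latter dispensed at 300 microM. Reactions run one hour at ambient temperature before ADP-Glo detection; full inhibition defined by wells lacking enzyme.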
pAkt inh: HTS Assay for Inhibitors of Akt Phophorylation: Primary Screen | Neuro2A IGF-stimulated pAkt S473 HTRF, 20 min; stronger effect = lower value | activity change, % for hits at 50 µM | 360,000 tested, 0.32% active; in the data active = activity change below about -80%; inconclusive = mostly about -51% to -80%
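Neuro2A cells in DMEM with 0.5% FBS, overnight at 37 deg C, given compound at single 50 µM final, then IGF (6 nM final) for 20 min at 37 deg C. Lysed; phospho-Akt Ser473 by HTRF after 24 h, 665/615 ratio.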
LDHA block: qHTS assay for inhibitors of human lactate dehydrogenase. L-lactate dehydrogenase A chain (Homo sapiens), P00338. purified LDHA, NADH/diaphorase-resazurin fluorescence; stronger effect = lower value. activity change, % (values are at about 110 or 230 µM). 480,000 tested, 0.15% active; in the data active = activity change below about -30%; inconclusive = mostly about -25% to -30%
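Enzyme activity of human lactate dehydrogenase 5 (2 nM; 0.06 mM NADH, 0.2 mM pyruvate, 5 min, RT) is measured via a resazurin/diaphorase fluorescence readout of residual NADH.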
RGS4 inh: Inhibitors of Regulator of G Protein Signaling (RGS) 4: qHTS; 390,000 tested, 0.039% active; Transcreener GDP fluorescence polarization, RGS4-accelerated GTP hydrolysis; Potency, µM (series often up to 114 µM), usual class: inhibitors; AID 504845, 2011; active = well fitted inhibition curve with a large enough effect; inconclusive = small, poorly fitted or top-dose-only effect; inactive = no such curve, though single readings can be large or run the other way; also: nearly all actives have a fitted effect of over 75% in size
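MLSMR compounds (23 nl, pin-transferred) preincubated 10 min at room temperature with a 500nM (2x) first reagent, then RGS4 at 900nM (2x) plus Transcreener GDP mix added; fluorescence polarization (620/688 nm) read before and after 90 min at 30 °C.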
A number is an active result; n = inactive; u = inconclusive; x = no result given; ! = not confirmed by another sample; [ ] = another dose, or the depositor's remark. Rows were chosen to be rich in hits. Some 2.8% of all compounds tested hit in one or more screens of this group.

SMILES	DRD3 agonist	D3 antag	PI4K2A block	pAkt inh	LDHA block	RGS4 inh
CCOc1cc(C(=O)OCC(=O)c2c(N)n(C)c(=O)n(C)c2=O)cc(OCC)c1OCC	33.2	n	n	n	n	n
COc1ccc(C(CNC(=O)C(C)(C)Oc2ccc(Cl)cc2)N2CCOCC2)cc1 (configuration not stated)	n	-75	n	n	n	n
O=C(NCCS(=O)(=O)N1CCN(c2ccccc2)CC1)c1ccccc1F	n	n	n	n	n	n
CC(NC(=O)c1ccc2c(c1)C(=O)c1ccccc1-2)C1CC2CCC1C2 (configuration not stated)	x	x	x	x	n	x
CC(=O)Nc1ccc(NC(=O)c2ccc(CN3CCc4ccccc4C3)cc2)cc1	n	-55	n	n	n	n
O/N=C/c1ccccc1Br	x	x	x	x	n	x
O=C(CN1CCCCC1)N1CCCc2ccccc21	n	-82	n	n	n	n
O=C(C1CCN(c2ncnc3c2nc2n3CCCCC2)CC1)N1CCN(c2ccccc2F)CC1	62!	n	n	x	n	n
CCOC(=O)[C@H]1[C@H]2COc3ccc(Br)cc3[C@@H]2N2C(=O)c3ccc(Cl)cc3NC(=O)[C@@]12C	n	-75	n	n	n	n
CC(=O)C1=C(O)C(=O)N(Cc2cccnc2)C1c1ccc(Cl)cc1 (configuration not stated)	35	-50	n	x	n	n
O=S(=O)(/C=C/C=C/S(=O)(=O)c1ccccc1)c1ccccc1	n	-100.5	n	n	n	u
CN(Cc1ccc2ccccc2c1)C(=O)c1cc2ccccc2oc1=O	x	x	x	x	n	x
CN(C)CCNc1ncnc2oc(-c3ccccc3)c(-c3ccccc3)c12	n	-61	n	n	n	n
Cc1cc(C)nc(SCCS(=O)(=O)Cc2ccccc2)n1	n	n	n	n	n	n
COc1ccc(C(=O)Oc2cccc3cccnc23)cc1[N+](=O)[O-]	n	u	n	n	n	n
COc1ccc2nc(-n3ncc4c3NC(=O)CC4c3ccc(O)c(OC)c3)sc2c1 (configuration not stated)	x	x	x	x	n	x
Clc1ccc2c(Cl)cc[n+](CCC3CCCCC3)c2c1	x	x	x	x	-36	x
CN1CCCN(C(=O)c2cc3c(s2)CCCC3)CC1	n	-56	n	n	n	n
O=C(CSc1nc2ccccc2s1)NC1CCS(=O)(=O)C1 (configuration not stated)	n	n	n	n	n	u
Oc1c(Br)cc(Br)cc1/C=N/Nc1ccc(Cl)nn1	n	-68	n	n	n	n
COc1cccc(CNC2CCCCCC2)c1OC	x	x	x	x	n	x
Cc1ccc(N/N=C/c2ccc(C#N)cc2)cc1Cl	x	x	x	x	n	x
Cc1cccc(-c2nc3ccccc3c(=O)n2NC(=O)c2cccs2)c1	n	n	n	n	n	n
Cn1c(=O)c2c(nc(Cl)n2CCC#N)n(C)c1=O	x	x	x	x	n	x
NCc1ccc(COc2ccccc2)cc1	x	x	x	x	n	x
SMILES	DRD3 agonist	D3 antag	PI4K2A block	pAkt inh	LDHA block	RGS4 inh
COC(=O)c1nc2ccccc2nc1NCCc1ccc(C)cc1	x	x	x	x	n	x
O=C(O)c1cccc(-n2cccc2/C=C2/NC(=O)N(c3ccc(Cl)cc3)C2=O)c1	n	n	u	n	n	u
O=C(NCCCNC(=O)c1cccs1)c1cccs1	n	-64.0	n	n	n	n[11.4 µM]
Cc1nc2nc(N(Cc3ccccc3)C(=O)c3ccco3)[nH]n2c(=O)c1C	x	x	x	x	n	x
CCc1cccc(C)c1NC(=O)c1ccc2c(c1)CCN2S(=O)(=O)CC	n	x	n	x	n	u
Cc1ccc2cc(C#N)c(N3CCN(C)CC3)nc2c1	n	-82	n	n	n	n
CCC(C)NCCOc1ccc(C(C)(C)c2ccccc2)cc1 (configuration not stated)	n	u	n	n	n	n
O=C(CSc1nnc(NC(=O)C2CCC2)s1)Nc1ccc(N2CCOCC2)cc1	n	-73	n	n	n	n
N#CC(C(=O)Nc1ccccc1Cl)C(=O)c1ccccc1Cl (configuration not stated)	x	x	x	x	n	x
O=C(NCCN1CCOCC1)c1cc2nc(-c3cccs3)cc(C(F)(F)F)n2n1	x	x	x	x	n	x
